Shown are actives, neighbours in structure and some others; about 3% of the full set was active somewhere.
SENP8 block-1 – SENP8 (human) protease inhibition; recombinant SENP8, Nedd8 substrate fluorescence; inhibition, % at 20 µM; actives 0.64% (n = 360,000); AID 602440; in the data active means inhibition mostly above about 40%, no sharp cut-off; inactive means mostly below about 27%
Target sequence (Q96LD8 whole entry, looked up): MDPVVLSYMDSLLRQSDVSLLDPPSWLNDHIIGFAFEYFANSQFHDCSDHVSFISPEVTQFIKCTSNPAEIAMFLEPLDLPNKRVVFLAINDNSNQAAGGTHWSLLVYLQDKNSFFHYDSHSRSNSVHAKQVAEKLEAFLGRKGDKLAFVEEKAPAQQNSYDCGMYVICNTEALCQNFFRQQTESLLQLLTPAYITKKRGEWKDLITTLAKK
SENP6 block – inhibitors of human SENP6 protease. actives 1.8% (n = 330,000). Recombinant SENP6 catalytic domain, aminoluciferin luminescence. inhibition, % at 10 µM. Q9GZR1;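 active means inhibition above about 50% at the single tested dose, limit read from the data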;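 further: plate controls were DMSO wells with enzyme for no effect and DMSO wells lacking enzyme for full effect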
C8 TRAIL sens – caspase-8 TRAIL sensitization; NB7+C8 cells + TRAIL, ATPlite viability luminescence; inhibition (viability loss, TRAIL sensitization), % at 10 µM; actives 1% (n = 360,000);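 active means compounds causing at least 50% loss of cell viability in the single-dose screen, relative to plate controls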
SENP7 block – blocks the human protease SENP7 | recombinant SENP7, Z-RLRGG-aminoluciferin luminescence, 40 min | inhibition, % at 5 µM | actives 1.5% (n = 330,000) | AID 434973;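 active means inhibition above about 50% at the single test dose, limit read from the data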;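 further: plate controls were DMSO with enzyme for no effect and no enzyme buffer wells for full effect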
PPC-1+TRAIL kill – PPC-1 cancer cell killing with TRAIL present. PPC-1 cells + TRAIL, ATPLite viability luminescence. cell killing (% activity), % at 4 µM or 5 µM. actives 0.41% (n = 220,000). AID 1443;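 active means cell killing above 50% in the first pass at 4 µM, then a duplicate retest at 5 µM averaging 50% or more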;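 further: plate controls were cells with TRAIL plus DMSO for no effect and medium-only wells lacking cells for full effect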
SENP8 block-2 – inhibitors of human SENP8 protease; purified SENP8, Z-RLRGG-aminoluciferin cleavage, luminescence; inhibition, % at 10 µM; AID 2540; Q96LD8; actives 1.2% (n = 330,000); in the data active means inhibition above about 50%
SENP8 conf-1 – confirmation of human SENP8 protease inhibitors | shares compounds with SENP7 block | Recombinant SENP8, Z-RLRGG-aminoluciferin luminescence, 60 min | inhibition, % at 12.5 µM | actives 40% (n = 6,200) | AID 488912;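 active means mean inhibition across replicates above about 50%, limit read from the data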
SENP6 conf – human SENP6 inhibition, confirmed; recombinant SENP6, Z-RLRGG-aminoluciferin luminescence; inhibition, % at 12.5 µM; actives 58% (n = 6,200); shares compounds with SENP7 block
SENP7 confirm – human SENP7 inhibition, confirmed; shares compounds with SENP7 block; recombinant SENP7, Z-RLRGG-aminoluciferin luminescence, 40 min; inhibition, % at 12.5 µM; actives 69% (n = 6,200); AID 488917
Casp3 select – caspase-3 inhibition (SENP selectivity assay) | shares compounds with SENP7 block | actives 60% (n = 6,200) | purified caspase-3, Z-DEVD-aminoluciferin luminescence, 60 min | inhibition, % at 12.5 µM;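 active means mean inhibition above about 50%, limit read from the data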;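 further: plate controls were enzyme with DMSO for no effect and wells without caspase-3 for full effect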
Target sequence (P42574 28-227 limits assumed): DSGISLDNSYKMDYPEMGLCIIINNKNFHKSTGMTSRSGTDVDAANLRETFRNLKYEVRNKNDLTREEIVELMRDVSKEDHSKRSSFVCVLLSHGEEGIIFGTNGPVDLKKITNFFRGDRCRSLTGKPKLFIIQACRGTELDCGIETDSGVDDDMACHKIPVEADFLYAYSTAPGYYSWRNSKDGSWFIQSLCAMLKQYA
Luc interf – counter-screen for SENP inhibitors: luminescence interference; shares compounds with SENP7 block; Pre-incubated SENP8/Z-RLRGG-aminoluciferin, luciferase luminescence interference; inhibition, % at 12.5 µM; actives 39% (n = 6,200);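 active means mean inhibition above about 50% when retested at one dose, limit read from the data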;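 further: plate controls were DMSO wells with completed reaction for no effect and substrate without enzyme for full effect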
SENP8 conf-2 – confirmation of human SENP8 protease inhibitors | purified SENP8, Nedd8-AMC/pro-Nedd8 cleavage fluorescence, 30 min | shares compounds with SENP8 block-1 | AID 624319 | actives 15% (n = 1,400) | inhibition, % at 25 µM; in the data active means inhibition mostly above about 39%, no sharp cut-off; inactive means mostly below about 34%
Active calls of the source: *; i = inactive; nt = not tested or not shown.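 How the source made its calls, unless noted: active means mean inhibition above about 50% in the one-dose retest (limit read from the data); inactive means the rest.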

SMILES | SENP8 block-1 | SENP6 block | C8 TRAIL sens | SENP7 block | PPC-1+TRAIL kill | SENP8 block-2 | SENP8 conf-1 | SENP6 conf | SENP7 confirm | Casp3 select | Luc interf | others
NC(=O)COc1ccc2cc(-c3ccccc3)c(=O)oc2c1 | -415 | -8 | -6 | 5 | nt | -19 | nt | nt | nt | nt | nt
Cc1onc(-c2ccccc2Cl)c1-c1nc(-c2ccncc2)no1 | 12 | -12 | -8 | 1 | 14 | -1 | nt | nt | nt | nt | nt
N#CCc1ccc(OCCCN2CCC(C(O)(c3ccccc3)c3ccccc3)CC2)cc1 | 16 | nt | -8 | nt | nt | nt | nt | nt | nt | nt | nt
C/C(=N\NC(=O)c1cccc(Br)c1)c1ccccn1 | 19 | -14 | 47 | -2 | nt | -4 | nt | nt | nt | nt | nt
COc1ccc2nc3ccccc3nc2c1N | 78* | 87* | 45 | 22 | 38 | 53* | -3 | 37 | 75* | 73* | 47 | SENP8 conf-2=14
COc1ccccc1-c1noc(-c2ccncc2)n1 | 18 | 53* | 1 | 51* | 15 | 23 | 42 | 41 | 77* | 76* | 52*
CS(=O)(=O)c1ccc2nc(NC(=O)c3ccccc3)sc2c1 | -42 | 88* | 37 | 88* | nt | 78* | 14 | 80* | 94* | 88* | 24
COc1ccc2oc(=O)c(C(=O)Nc3ccccc3O)cc2c1 | 32 | 77* | 25 | 95* | 14 | 75* | 61* | 78* | 94* | 74* | 21
N#CC1=C2SCN(Cc3ccccc3)CN2C(=O)CC1c1cccs1 (stereo not given) | 69* | 74* | 1 | 40 | 7 | 71* | -26 | 5 | -3 | -5 | -4 | SENP8 conf-2=9
CC(=O)CC(=O)Nc1ccc(Cl)cn1 | 5 | -9 | 1 | -8 | -4 | -11 | nt | nt | nt | nt | nt
CCOC(=O)C1=C(C)OC2(O)c3ccccc3C(=O)C12O (stereo not given) | 96* | 69* | 11 | 46 | -4 | 64* | 25 | 88* | 82* | -4 | -1 | SENP8 conf-2=99*
NNC(=O)c1sc2cc(C(F)(F)F)cnc2c1-c1ccccn1 | 14 | -7 | 2 | 6 | 6 | -4 | nt | nt | nt | nt | nt
COc1ccc(C(=O)CN2C(=O)c3ccccc3S2(=O)=O)cc1Br | -18 | -6 | 20 | 0 | nt | -1 | nt | nt | nt | nt | nt
CSc1ccc(-c2cc(=O)c3ccccc3o2)cc1 | -280 | 59* | 37 | -12 | 33 | 57* | 66* | 63* | 84* | 51* | 38
NS(=O)(=O)c1ccc(NC(=O)Nc2ccccc2)cc1 | 13 | -13 | 0 | 2 | 15 | -11 | nt | nt | nt | nt | nt
CC1(C)CC(=O)c2c(O)cc(OCc3ccc(Br)cc3)cc2O1 | -2 | 9 | 13 | 3 | 23 | -2 | nt | nt | nt | nt | nt
Cc1cc(=O)[nH]c2c1c(-c1ccccc1)nn2C | 5 | -9 | -11 | 3 | -3 | -5 | nt | nt | nt | nt | nt
Fc1cccc(Nc2ncnc3c2cnn3-c2ccccc2)c1 | -186 | -9 | 25 | -9 | 17 | -21 | nt | nt | nt | nt | nt
Oc1sc(C=Nc2ccc(F)cc2)c2ccccc12 | -67 | -38 | -13 | 47 | -6 | 39 | nt | nt | nt | nt | nt
CCOc1ccc(N2Nc3n[nH]c(N)c3N2)cc1 | 49* | 16 | -7 | -1 | -1 | -18 | nt | nt | nt | nt | nt | SENP8 conf-2=35
O=[N+]([O-])c1cccc(C=NNc2ccccc2)c1 | 10 | nt | 11 | nt | nt | nt | nt | nt | nt | nt | nt
COc1ccc(/C=N/Nc2cc(N(C)C)nc(N(C)C)n2)cc1 | -6 | 80* | 28 | 72* | 2 | 17 | 38 | 82* | 81* | -2 | -5
FC(F)(F)c1ccc(Cl)c(Nc2nnc(-c3ccncc3)s2)c1 | -338 | nt | 16 | nt | nt | nt | nt | nt | nt | nt | nt
COc1cc(NC(C)CCCN)c2ncccc2c1 (stereo not given) | 47* | 64* | 49 | 84* | nt | 49 | 44 | 69* | 30 | 97* | 1 | SENP8 conf-2=81*
O=c1c(-c2ccc(O)cc2O)coc2cc(O)cc(O)c12 | 55* | 8 | -16 | -3 | -1 | 4 | nt | nt | nt | nt | nt | SENP8 conf-2=22
SMILES | SENP8 block-1 | SENP6 block | C8 TRAIL sens | SENP7 block | PPC-1+TRAIL kill | SENP8 block-2 | SENP8 conf-1 | SENP6 conf | SENP7 confirm | Casp3 select | Luc interf | others
CC(C)(C)C(=O)CSc1nc2c(c(-c3cccs3)c1C#N)CCC2 | -222 | 5 | 6 | -5 | 6 | -2 | nt | nt | nt | nt | nt
O=C1c2ccccc2-c2nc3ccccc3nc21 | 47* | 51* | 31 | 38 | 6 | 17 | 37 | 53* | 49 | 64* | 16 | SENP8 conf-2=89*
COc1ccc(C(=O)c2cccc(C(=O)c3ccc(OC)c(C)c3)c2)cc1C | 8 | 3 | -13 | 1 | nt | -2 | nt | nt | nt | nt | nt
COC(=O)c1ccc(/C(O)=C(\C#N)c2nc3ccccc3s2)cc1 | 6 | 91* | 16 | -11 | 16 | 88* | 11 | 38 | 23 | 26 | 2
COc1ccccc1C(=O)Nc1ccc2c(c1)CCCN2C(=O)c1ccccc1 | 17 | 90* | 14 | 84* | nt | 84* | 85* | 82* | 95* | 85* | 76*
CCC(C)(C)C1CCC(=NNC(=S)Nc2ccccc2)CC1 (stereo not given) | 45* | -10 | -1 | 5 | -4 | 5 | nt | nt | nt | nt | nt | SENP8 conf-2=0
C/C(=N\OC(=O)c1c(-c2ccccc2Cl)noc1C)c1ccncc1 | 1 | 0 | -10 | 4 | 14 | 1 | nt | nt | nt | nt | nt
COc1ccc(OC)c(S(=O)(=O)N(C)CC(=O)N2CCc3ccccc3C2)c1 | 58* | 31 | -8 | 11 | 25 | 1 | nt | nt | nt | nt | nt | SENP8 conf-2=71*
O=[N+]([O-])c1ccccc1-c1ccc(C(=S)N2CCCC2)o1 | -4 | 44 | -9 | 12 | 20 | 16 | nt | nt | nt | nt | nt
Cc1ccccc1N1C(=O)Cc2ccccc2C1=O | 88* | 67* | -1 | 37 | nt | 27 | 17 | 57* | 33 | 24 | -4 | SENP8 conf-2=37

Screening data: PubChem BioAssay, Sanford-Burnham Center for Chemical Genomics
